Here are results for 13 molecules from article PMC12864922, “TDP-43 directly inhibits mRNA accumulation in neurites through modulation of mRNA stability”.

To fix the notation:
B1: ENSMUSG00000031028.145|Tub (ssRNA)
RNA: GGGAGUUCUACAGUCCGACGAUCGCUUCGAUAUCCGCAUGCUAACAGGAUCUAGGUCACCAUUCAAGUAAUGGUAUGCUUCAGGAAGAAUGUCCUCUCUGGGAAGACUCAGCUCCCAUUAUUGCCAGCAUGCCAUGAUCAGUGAGGGCUGUGUGCCAUGCUUAGGGGGAUGGCGCAGGGUGAGGGGAGCAGAGGAUAUUUUAGGGCCACAAGAGCUCAGAGGUAGCGGACCUCUGUGUGGUUCACCAACAGCAAUGCUGAUCCCUGAGUAUAGGGCACAUGUCUCUUGGUUACCUCACUGGUUCUCUUGCGGUCGCACUAGUGUGGAAUUCUCGGGUGUCAAGG
B2: ENSMUSG00000061578.1426|Ksr2 (ssRNA)
RNA: GGGAGUUCUACAGUCCGACGAUCGCUUCGAUAUCCGCAUGCUACUCUUCCUUUUCCUUUUUAGAUCUGUCUUGCUCUCUGUCUCUCUCACUCAUUGCCAACAUGUUGCUGGGAAAGAAUAUUUGAUUUAGAUGCCAAUCAGGAAGGCAAGUAGGAUGGAUGGAUGAGUGAGUGGAUAGGUAGGUAUAUAAAUGGAUGGAUGGGUGAUGGAUGGGUAAAUGAAUGGAUAGGUAUGUGAAUGAAUGGAUGAUGGAUGAAUGGAUGGGUAGGUGGGUAGAUAGGUAUAUGAAUGAAUGGAUGAAUGCUCUUGCGGUCGCACUAGUGUGGAAUUCUCGGGUGUCAAGG
B3: ENSMUSG00000043670.185|Diras1|17:21;114:118;148:152;162:171;177:184;217:221;250:260 (ssRNA)
RNA: GGGAGUUCUACAGUCCGACGAUCGCUUCGAUAUCCGCAUGCUAGCCUCUUUGCUGGUCAACACAACUCUGGAGACUGUCCCCCAUGUCUGCCCUGAGUUACGGAGCCCCUGUGGUAUCUGCGAGACUGUCCAGGAGACUUGAGUGGCUCCUGGGCCACACACCCACCCAGAUGAGGGUGACUUAGAAUUCACACAUUAUGUGCCACACACACACGAUGGCACACACACUGUCUUGGGAUGGGGUGUUCUUGCACCACUUACACAUCUUAGUGAGACCACAGUGUAAGUGGCCCACACACACACCUCUUGCGGUCGCACUAGUGUGGAAUUCUCGGGUGUCAAGG
B4: ENSMUSG00000029028.8|Lrrc47 (ssRNA)
RNA: GGGAGUUCUACAGUCCGACGAUCGCUUCGAUAUCCGCAUGCUAGUACCCAUCCAAGACGGACCUGAUCACCCUCCCUCCCCACGUGACUGUGGUCCGCUGACAGGCUCCUGUAGGUGUGGGUGUGCUGUAGGUGUCUGUGUGGGUGUGGGUGUGCUGUAGGUGUCUGUGUGGGUGUGGGUGUGCUAUAGGUAUCUGUGGGUGUGCUGUAGGUGUCUGUGUGGGUGUGCUGUAGGUGUCUGUGUAGGUGUGGGUGUGCUGUAGGUGUCUGUGUGGGUGUGCUAGGUGUCUGUAUAGGUGUGGGUCUCUUGCGGUCGCACUAGUGUGGAAUUCUCGGGUGUCAAGG
B5: ENSMUSG00000029028.9|Lrrc47 (ssRNA)
RNA: GGGAGUUCUACAGUCCGACGAUCGCUUCGAUAUCCGCAUGCUAAUCCAAGACGGACCUGAUCACCCUCCCUCCCCACGUGACUGUGGUCCGCUGACAGGCUCCUGUAGGUGUGGGUGUGCUGUAGGUGUCUGUGUGGGUGUGGGUGUGCUGUAGGUGUCUGUGUGGGUGUGGGUGUGCUAUAGGUAUCUGUGGGUGUGCUGUAGGUGUCUGUGUGGGUGUGCUGUAGGUGUCUGUGUAGGUGUGGGUGUGCUGUAGGUGUCUGUGUGGGUGUGCUAGGUGUCUGUAUAGGUGUGGGUGUGCUGCUCUUGCGGUCGCACUAGUGUGGAAUUCUCGGGUGUCAAGG
B6: ENSMUSG00000029028.7|Lrrc47 (ssRNA)
RNA: GGGAGUUCUACAGUCCGACGAUCGCUUCGAUAUCCGCAUGCUAGGUGGUGUACCCAUCCAAGACGGACCUGAUCACCCUCCCUCCCCACGUGACUGUGGUCCGCUGACAGGCUCCUGUAGGUGUGGGUGUGCUGUAGGUGUCUGUGUGGGUGUGGGUGUGCUGUAGGUGUCUGUGUGGGUGUGGGUGUGCUAUAGGUAUCUGUGGGUGUGCUGUAGGUGUCUGUGUGGGUGUGCUGUAGGUGUCUGUGUAGGUGUGGGUGUGCUGUAGGUGUCUGUGUGGGUGUGCUAGGUGUCUGUAUAGGUCUCUUGCGGUCGCACUAGUGUGGAAUUCUCGGGUGUCAAGG
B7: ENSMUSG00000029028.10|Lrrc47 (ssRNA)
RNA: GGGAGUUCUACAGUCCGACGAUCGCUUCGAUAUCCGCAUGCUAGACGGACCUGAUCACCCUCCCUCCCCACGUGACUGUGGUCCGCUGACAGGCUCCUGUAGGUGUGGGUGUGCUGUAGGUGUCUGUGUGGGUGUGGGUGUGCUGUAGGUGUCUGUGUGGGUGUGGGUGUGCUAUAGGUAUCUGUGGGUGUGCUGUAGGUGUCUGUGUGGGUGUGCUGUAGGUGUCUGUGUAGGUGUGGGUGUGCUGUAGGUGUCUGUGUGGGUGUGCUAGGUGUCUGUAUAGGUGUGGGUGUGCUGUAGAUGCUCUUGCGGUCGCACUAGUGUGGAAUUCUCGGGUGUCAAGG
B8: ENSMUSG00000029028.6|Lrrc47 (ssRNA)
RNA: GGGAGUUCUACAGUCCGACGAUCGCUUCGAUAUCCGCAUGCUACUUGAAGGUGGUGUACCCAUCCAAGACGGACCUGAUCACCCUCCCUCCCCACGUGACUGUGGUCCGCUGACAGGCUCCUGUAGGUGUGGGUGUGCUGUAGGUGUCUGUGUGGGUGUGGGUGUGCUGUAGGUGUCUGUGUGGGUGUGGGUGUGCUAUAGGUAUCUGUGGGUGUGCUGUAGGUGUCUGUGUGGGUGUGCUGUAGGUGUCUGUGUAGGUGUGGGUGUGCUGUAGGUGUCUGUGUGGGUGUGCUAGGUGUCUGUCUCUUGCGGUCGCACUAGUGUGGAAUUCUCGGGUGUCAAGG
B9: ENSMUSG00000029028.10|Lrrc47|60:64;66:70;82:87;89:93;95:99;111:116;118:122;124:128;145:149;161:166;168:172;184:188;191:195;197:201;213:218;220:224;241:245;247:2 … (ssRNA)
RNA: GGGAGUUCUACAGUCCGACGAUCGCUUCGAUAUCCGCAUGCUAGACGGACCUGAUCACCCUCCCUCCCCACGUGACUGUGGUCCGCUGACAGGCUCCUGUAGCACACGCACACCUGUAGGUGUCACACACGCACACGCACACCUGUAGGUGUCACACACGCACACGCACACCUAUAGGUAUCUGUGGCACACCUGUAGGUGUCACACACGCACACCUGUAGGUGUCACACAAGCACACGCACACCUGUAGGUGUCACACACGCACACCUAGGUGUCUGUAUAGCACACGCACACCUGUAGAUGCUCUUGCGGUCGCACUAGUGUGGAAUUCUCGGGUGUCAAGG
B10: ENSMUSG00000031028.612|Tub|38:42 (ssRNA)
RNA: GGGAGUUCUACAGUCCGACGAUCGCUUCGAUAUCCGCAUGCUAUGAGCAGCUAGAGCAUUUGAGCAACCCAUGUAAUCUUACACAUUCCCUCCCUGUAAGAAGGCCUGUCAGAGCUUGCUGUAGGAGUUAGGGUAAAUGAAAGUUAGUCCUGGCUCUCAUCACCACCUUUCCUAGCUCAUCACUGUGCCUUCUUUCUUCCCUAAGAAAGACAAUGCACCCCUCUCUUCUGUUCUCCUGCCCCUUCGCCCCCACUGAGGUCCAGGUAGAGCAGAUGAGGCUGAAAUGUAGAGUGUUCUAUAGAGCUCUUGCGGUCGCACUAGUGUGGAAUUCUCGGGUGUCAAGG
B11: ENSMUSG00000043670.77|Diras1|85:90 (ssRNA)
RNA: GGGAGUUCUACAGUCCGACGAUCGCUUCGAUAUCCGCAUGCUAGGAUCUGAAAACAGGGACCUGGCUAAGGAACUGCUCAUCCCAGUCAGGCCCAGAGAGGUUACCUUGCCUCUCCAUCUCUGUCCCACACACCCCAGCCAUGCCCACUGUCCCUGUCCCUCACAUUCUAUCACUGUGACCUCUGGGGAGUGCCCAUUGACCUCAUCUUCCUUCACUAAUAUCUUAUUUCUUUCACCUGAUCCUGUCCUUUCCCCGUGACCUCUGACCUGUGGCCUUCCCUGGGUCCAGAACACCCCUGUCCUCUCUUGCGGUCGCACUAGUGUGGAAUUCUCGGGUGUCAAGG
B12: ENSMUSG00000090935.47|Synj2bp (ssRNA)
RNA: GGGAGUUCUACAGUCCGACGAUCGCUUCGAUAUCCGCAUGCUAGCGGGAUGUGCUGUGUCCCUGAGAGUACAGCACAGGGUAGGUAUUACCUGCACCUGGAUAUGGGACAGUAGGCUUUUACACUGUUCUUGUGAAUAGGUUUGUAAGCUUCAAAGUCUGCUUUACUUUAUCUUCUGUUAUGAUUGCCUUUGUCAGCAUAGGCAGGAGUCCUUUAGGAUUUCUGCCUAUCAGUAAAAGAAGUAUGUAACCCAAGUUCUACCUUCAGUGGAUUAAAGUUUCAUUAAGUGAAAAUGGAAAGAAAGCUCUUGCGGUCGCACUAGUGUGGAAUUCUCGGGUGUCAAGG
B13: ENSMUSG00000058297.314|Spock2 (ssRNA)
RNA: GGGAGUUCUACAGUCCGACGAUCGCUUCGAUAUCCGCAUGCUAGCUGAGGCUUCCAGGACAAAGCCCCAGUCUGGCUCUCCCCCAGCCUCUCAGGGGCACUGGCUGGUCACAUCCACUGAGUAUUGAUCGGUUGGACUUUAGGGAAGAGCCUCCUCCUUCCCAUUCCUUUCUGCCACCCUGGAAUGGCCACCUUAAUCGUCAUCUCCUCGGGGGGAAUACGGAAAUGUCACCAAGCUCCAUAAAGUGCUUCUCAUUCCACGACACAGUUCUGACUCUCCGGGUGACUGUCACCUGCUCCCAUCCUCUUGCGGUCGCACUAGUGUGGAAUUCUCGGGUGUCAAGG

The full ranking holds about 9,900 sequences; the median of “r (bound/input frequency ratio)” is about 0.7, and the highest 2% start at about 6.5. Only a selection was taken, and the highest values are over-represented in it overall.

TDP-43, sequence (Q13148 whole entry): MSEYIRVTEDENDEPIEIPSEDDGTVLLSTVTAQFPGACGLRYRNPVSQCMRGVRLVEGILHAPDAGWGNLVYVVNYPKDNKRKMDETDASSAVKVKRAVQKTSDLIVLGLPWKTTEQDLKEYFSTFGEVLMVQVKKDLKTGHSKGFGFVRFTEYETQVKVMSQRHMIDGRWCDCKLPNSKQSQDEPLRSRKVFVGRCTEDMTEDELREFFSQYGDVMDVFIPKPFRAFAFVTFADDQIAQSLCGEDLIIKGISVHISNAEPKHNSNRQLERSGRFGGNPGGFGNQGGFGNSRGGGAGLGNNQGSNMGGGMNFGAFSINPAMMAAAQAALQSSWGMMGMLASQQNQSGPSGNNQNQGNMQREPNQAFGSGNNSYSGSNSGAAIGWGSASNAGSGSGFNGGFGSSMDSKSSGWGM

The target of the assay is TDP-43 (Homo sapiens, UniProt Q13148 1-414). The assay can be described thus: RNA Bind-n-Seq with designed 260-mer pool; 25 mM Tris-HCl, 150 mM KCl, 3 mM MgCl2, BSA (printed 500 mg/mL), 20 units/mL SUPERase IN; pH not stated; 500 nM RNA pool, 1 h, 4 C; TDP-43 5, 50, 500 nM; high values mean tight binding. Particulars: protein: recombinant; tags: SBP (GST cleaved off with PreScission; pGEX-GST-SBP). Put shortly:
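The incubation lasted 1 h at 4 °C and used 500 nM of an in vitro-transcribed 260-nt 3′ UTR oligo pool with recombinant SBP-tagged TDP-43 at 5, 50 or 500 nM immobilized on streptavidin beads. It took place in 25 mM Tris-HCl, 150 mM KCl, 3 mM MgCl2, BSA and SUPERase IN. Bound RNA was washed, eluted with biotin, converted to cDNA, PCR-amplified and sequenced to give R, each oligo's normalized abundance in the bound sample divided by that in input. Two independent protein batches provided the duplicates.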
With B1, the binding signal was 0.682 R (bound/input frequency ratio).

In the case of B2, the binding signal was 4.09 R (bound/input frequency ratio).

Regarding B3, the binding signal is 0.956 R (bound/input frequency ratio).

Regarding B4, the binding signal was 5.96 R (bound/input frequency ratio).

With B5, the binding signal is 6.63 R (bound/input frequency ratio).

As to B6, the binding signal is 5.82 R (bound/input frequency ratio).

B7: the binding signal was 6.52 R (bound/input frequency ratio).

On to B8, for which the binding signal was 5.29 R (bound/input frequency ratio).

For B9, the binding signal is 1.07 R (bound/input frequency ratio).

As to B10, the binding signal was 1.48 R (bound/input frequency ratio).

Take B11: the binding signal is 2.44 R (bound/input frequency ratio).

With B12, the binding signal is 1.42 R (bound/input frequency ratio).

Take B13: the binding signal is 1.1 R (bound/input frequency ratio).
